Drawing on PubChem BioAssay (Tox21), this text covers Potency for 40 compounds.

“And” between values parts separate entries of the source, which are not always exact repeats. Identical values can stand only once. Some structures have more than one record in an assay (separate samples or runs), and their calls can disagree. The source made the active and inactive calls. A call without a number means that no potency is given here. Calls follow the shape of the full dose curve.
Potency is read from the fitted curve at half-maximal effect.

Sequence of Muscarinic acetylcholine receptor M1 (Homo sapiens) (P11229 whole entry, looked up): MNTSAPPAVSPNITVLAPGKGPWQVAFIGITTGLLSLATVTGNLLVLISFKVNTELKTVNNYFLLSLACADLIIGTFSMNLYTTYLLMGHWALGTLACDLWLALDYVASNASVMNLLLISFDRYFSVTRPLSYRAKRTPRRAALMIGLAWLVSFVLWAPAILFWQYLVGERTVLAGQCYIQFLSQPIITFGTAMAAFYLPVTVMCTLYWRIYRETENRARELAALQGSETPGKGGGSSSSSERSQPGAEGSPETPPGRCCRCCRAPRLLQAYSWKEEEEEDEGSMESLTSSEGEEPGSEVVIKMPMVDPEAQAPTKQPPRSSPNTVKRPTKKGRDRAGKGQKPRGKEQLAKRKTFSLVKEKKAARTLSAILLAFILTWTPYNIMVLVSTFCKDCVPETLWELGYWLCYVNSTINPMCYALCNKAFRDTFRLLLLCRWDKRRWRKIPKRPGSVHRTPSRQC

In this experiment the target is Muscarinic acetylcholine receptor M1 (Homo sapiens) (UniProt P11229). Kind of experiment: Cholinergic receptor muscarinic 1 (CHRM1) small molecule agonists, cell-based qHTS assay (AID 1963589). Also: nearly all actives have a fitted effect of over 35% in size. The settings on record: CHRM1-CHO cells, agonist mode, calcium flux fluorescence; series mostly up to 76.8 µM. From the text:
National Center for Advancing Translational Sciences [NCATS]
Division of Preclinical Innovation [DPI]
U.S. Environmental Protection Agency [EPA]
National Institutes of Environmental Health Sciences [NIEHS]
National Toxicology Program [NTP]
U.S. Food and Drug Administration [FDA]
The CHRM1 is a muscarinic receptor. This receptor plays a crucial role in learning and memory processes and has long been identified as a promising therapeutic target for the improvement of cognitive decline in Alzheimer's disease (AD). The CHRM1-CHO cell line stably expressing human muscarinic acetylcholine receptor M1 (CHRM1) can be used for screening agonists and antagonists of interactions between CHRM1 and its ligands. The CHRM1-CHO Calcium Flux Assay is a homogeneous fluorescence-based assay for detecting the intracellular calcium level using FDSS kinetic plate reader system.
CHRM1-CHO cells were dispensed at 1000 cells/3uL/well in 1536-well black-clear bottom plates using a Multidrop Dispenser. After the assay plates were incubated at a 37 C/5% CO2 incubator for 18 h, 3 uL of Dye Loading Buffer was transferred to the assay plate by a Flying Reagent Dispenser. The assay plates were incubated at 37 C for 1h. For agonist mode, 23 nL of compounds dissolved in DMSO, positive controls or DMSO only was transferred to the assay plate by a pin tool. […] Each test compound was measured at 15 concentrations in three independent runs.
(qHTS replaces the single test concentration by a dilution series.)
As for `CCNCC`, the Potency entry was “inactive”.
For the compound `CCOP(=S)(OCC)O/N=C(\C#N)c1ccccc1`, the Potency result is “inactive”.
As for `COC(=O)Nc1cccc(OC(=O)Nc2cccc(C)c2)c1`, the entry is “inactive”; as for `COP(=O)(O)OC`, “inactive”; as for `CCCC(=O)Cl`, “inactive”.
For `COC(=O)C(Cl)C(=O)OC` the value was “inactive”.
Regarding `CC(C)(c1ccccc1)c1ccc(O)c(C(C)(C)c2ccccc2)c1`, the Potency entry is “inactive”.
For `CC[C@H](N)c1ccccc1` the value was “inactive”; for `O=[N+]([O-])O[C@H]1CO[C@H]2[C@@H]1OC[C@H]2O[N+](=O)[O-]`, “inactive”; for `CN(C)C(=O)Nc1ccc(Cl)cc1`, “inactive”.
As for `CCN(N=O)C(N)=O`, the entry is “inactive”.
In the case of `CCOc1ccc(N)cc1`, the Potency entry is “inactive”.
Regarding `CCC(C)Cl` (stereo not given), the Potency entry was “inactive”.
Take `NNC(=S)NN`: the Potency entry was “inactive”.
For `CCCCCCCCCCCCCl` the value was “inactive”; for `CN=C=S`, “inactive”.
As to `ClC(Cl)=C(c1ccc(Cl)cc1)c1ccc(Cl)cc1`, the Potency result is “inactive”.
For `ClC(Cl)c1ccccc1` the value was “inactive”.
As for `C1CN2CCN1CC2`, the entry is “inactive and 54.9 µM (active)”; as for `CCCCCC[n+]1ccccc1`, “inactive”.
For `CN(C)P(=O)(N(C)C)N(C)C` the value was “inactive”; for `CC1=C(C(=O)Nc2ccccc2)SCCO1`, “inactive”.
As for `CC(C)(C)C(O)(CCc1ccc(Cl)cc1)Cn1cncn1` (stereo not given), the Potency result was “inactive”.
`CC(C)Oc1cc(-n2nc(C(C)(C)C)oc2=O)c(Cl)cc1Cl`: the Potency result is “inactive”.
For `CCCCCCCCSC(=O)Oc1cc(Cl)nnc1-c1ccccc1` the value was “inactive”; for `O=[N+]([O-])c1ccc(CBr)cc1`, “inactive”.
For `O=C/C(Cl)=C(/Cl)C(=O)O` the value was “inactive”; for `CC(C)(c1ccccc1)c1cc(-n2nc3ccccc3n2)c(O)c(C(C)(C)c2ccccc2)c1`, “inactive”.
As for `CCCCC(CC)COC(=O)c1c(Br)c(Br)c(Br)c(Br)c1C(=O)OCC(CC)CCCC` (stereo not given), the entry is “inactive”; as for `CCCCOCCOC(C)=O`, “inactive”.
`O=c1[nH]c(=O)[nH]c(=O)[nH]1`: the Potency entry is “inactive”.
As for `C[C@]12CCC(=O)C(O)=C1CC[C@@H]1[C@@H]2CC[C@]2(C)C(=O)CC[C@@H]12`, the entry is “inactive”; as for `N#Cc1c(Cl)c(Cl)c(Cl)c(C#N)c1Cl`, “inactive”.
For `CN(C)CCC#N` the value was “inactive”; for `CC(C)C1(C)N=C(c2nc3ccccc3cc2C(=O)O)NC1=O` (stereo not given), “inactive”; for `CC(C)c1ccc(OP(=O)(Oc2ccc(C(C)C)cc2)Oc2ccc(C(C)C)cc2)cc1`, “inactive”.
For `OC(Cc1ccccc1Cl)(Cn1cncn1)C1(Cl)CC1` (stereo not given) the value was “inactive”; for `O=C(O)c1nc(Cl)ccc1Cl`, “inactive”.
For the compound `N#Cc1ccccc1Cl`, the Potency entry is “inactive”.
Take `O=C(O)C(F)(F)C(F)(F)C(F)(F)C(F)(F)C(F)(F)C(F)(F)C(F)(F)C(F)(F)F`: the Potency entry is “inactive”.
